Experimental findings from ChEMBL document CHEMBL3988442, “University of Dundee, Small-Polar-MMV Screening Library” (2021) are described below.

Each structure is given as a SMILES string.

Assay [1] addresses T1, Aspartate--tRNA(Asp/Asn) ligase (Mycobacterium tuberculosis (strain ATCC 25618 / H37Rv)) (UniProt P9WFW3).
T1 sequence (whole entry): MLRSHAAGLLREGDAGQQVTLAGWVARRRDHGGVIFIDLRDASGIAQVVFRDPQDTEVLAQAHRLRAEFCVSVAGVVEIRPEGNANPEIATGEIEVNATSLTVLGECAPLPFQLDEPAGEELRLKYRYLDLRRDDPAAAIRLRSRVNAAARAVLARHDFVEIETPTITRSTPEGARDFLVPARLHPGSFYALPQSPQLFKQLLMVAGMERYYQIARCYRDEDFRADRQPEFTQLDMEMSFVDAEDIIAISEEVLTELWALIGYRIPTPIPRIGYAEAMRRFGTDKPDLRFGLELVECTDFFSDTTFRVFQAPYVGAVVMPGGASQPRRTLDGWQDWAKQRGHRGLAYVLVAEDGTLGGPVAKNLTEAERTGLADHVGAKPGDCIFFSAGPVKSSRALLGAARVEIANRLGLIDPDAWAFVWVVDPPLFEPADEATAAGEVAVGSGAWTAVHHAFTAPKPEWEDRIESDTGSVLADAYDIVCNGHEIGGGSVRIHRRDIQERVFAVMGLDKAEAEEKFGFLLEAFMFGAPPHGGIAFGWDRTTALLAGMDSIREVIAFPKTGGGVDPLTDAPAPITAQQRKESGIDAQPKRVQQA
The assay is described as follows: Assay for Asp RNA synthetase-1 from Mycobacterium tuberculosis. In kind it is functional. Details: scale not given: direction of the effect not stated beside the values. As to conditions: 30 µM.

The target in assay [2] is Shiga toxin 2 (Escherichia coli O157:H7) (UniProt P09385+P09386). Nature of the assay: E. coli 0.157:H7 Shiga Toxin SOP - stx2 screening assay. In kind it is functional. Details: scale not given: direction of the effect not stated beside the values. As to conditions: 30 µM.

Take `CC(C)c1nn(C)c(N2CCOCC2)c1CN[C@H](C)CO`: the Percent Effect was -1.94% in assay [1] and 30.8% in assay [2].

On to `CC(C)CC(=O)N1CCc2nc(N3CCOCC3)nc(NC(C)C)c2C1`, for which the Percent Effect was -3.63% in assay [1] and 6.88% in assay [2].

As to `Cc1cc(CC(=O)NCc2ccnc(OCC(F)(F)F)c2)no1`, the Percent Effect is -6.06% in assay [1] and 21% in assay [2].

For the molecule `Cc1ccn(-c2cccc(C(=O)N3CCCC(n4ccnc4C)C3)c2)n1` (stereo not given), the results for the Percent Effect in assay [1] and in assay [2] were -0.301% and -7.17%, respectively.

Turning to `COc1ccc(CC(=O)NC2(C)CCS(=O)(=O)C2)cc1F` (stereo not given), the Percent Effect is 4.95% in assay [1] and -19.1% in assay [2].

In the case of `CCc1ncc(C(=O)N2CCCCC2Cn2cccn2)s1` (stereo not given), the Percent Effect in assay [1] was -4.28%; in assay [2], 15.5%.

For the molecule `Cc1ccc(Cl)cc1C(=O)N1CCC2(CC1)c1ccccc1[C@@H](N)[C@@H]2O`, the Percent Effect in assay [1] is -0.814%; in assay [2], -5.92%.

In the case of `Cc1cccn2c(=O)cc(OC(=O)c3ccccc3)nc12`, the Percent Effect in assay [1] is -3.21%; in assay [2], -13.3%.

In the case of `CCNS(=O)(=O)c1ccc(C)c(C(=O)N(C)Cc2ccco2)c1`, the Percent Effect in assay [1] stood at 2.92%; in assay [2] it was 0.315%.

Consider `CS(=O)(=O)NCC1CCCN(C(=O)COCc2ccccc2)C1` (stereo not given), for which the Percent Effect in assay [1] was -6.12%; in assay [2], -16.5%.

Take `COc1ccc(-c2csc(N)c2C#N)cc1OC`: the Percent Effect in assay [1] is 3.46%; in assay [2] it was -24.5%.

With `CC[C@@H]1N(CC2CC2)CCC[C@]12CCC(=O)N2CCOC`, the Percent Effect is -4.31% in assay [1] and -1.83% in assay [2].

Turning to `Cn1cc(CN2CC[C@H](O)[C@@H]2Cc2ccncc2)cn1`, the Percent Effect is -1.6% in assay [1] and -6.08% in assay [2].

For `CN(Cc1ccco1)C(=O)CN1CCCC(Cn2cncn2)C1` (stereo not given), the values for the Percent Effect in assay [1] and in assay [2] were -1.04% and -14.6%, respectively.

Take `CCn1nc2c(cc1=O)CN(Cc1nc(-c3ccsc3)no1)CC2`: the figures for the Percent Effect in assay [1] and in assay [2] were 5.03% and -16.2%, respectively.

On to `Cc1cc(N2CCC(N(C)C(=O)c3ccccc3)CC2)nc(C)n1`, for which the Percent Effect in assay [1] was -5.32%; in assay [2], -9.61%.

On to `CCc1ccc(OCC(O)CN2CCC(O)CC2)cc1` (stereo not given), for which the Percent Effect was 3.31% in assay [1] and 16.1% in assay [2].

In the case of `O=C(CSCC1CC1)N1CCCC(c2nccn2Cc2ccncc2)C1` (stereo not given), the results for the Percent Effect in assay [1] and in assay [2] were -7.86% and 6.34%, respectively.

As to `CC(C)c1nc(C2CCCN(C(=O)Cc3cccnc3)C2)no1` (stereo not given), the figures for the Percent Effect in assay [1] and in assay [2] were -2.44% and 23.6%, respectively.

For the molecule `CC(=O)N(Cc1noc(C2CC2)n1)C1CCN(Cc2nccn2C)C1` (stereo not given), the Percent Effect is -4.37% in assay [1] and 12.9% in assay [2].

As for `Cc1nnc(CN2CCN(CCOc3ccccc3C#N)CC2)n1C`, the Percent Effect in assay [1] stood at 3.6%; in assay [2], 3.89%.

Turning to `Cc1cc(C)c(CNC(=O)N(C)Cc2sccc2C)c(=O)[nH]1`, the Percent Effect in assay [1] was 2.05%; in assay [2], 33.8%.

Regarding `Cc1nnc2n1CCN(C(=O)c1cc(Cl)c[nH]1)C2`, the Percent Effect in assay [1] is -0.345%; in assay [2], 2.46%.

As to `COCCNC(=O)NCCc1ccn(-c2ccccc2)n1`, the figures for the Percent Effect in assay [1] and in assay [2] were -4.41% and 3.32%, respectively.

For the molecule `Cc1ccc(N2CC3(COCCN(Cc4cccnc4)C3)OCC2=O)s1` (stereo not given), the Percent Effect is 10.1% in assay [1] and -4.57% in assay [2].

Consider `COc1ccc(CN2CCCC3(CCN(c4ccsc4)C3=O)C2)cc1` (stereo not given), for which the Percent Effect was 1.46% in assay [1] and -4.23% in assay [2].

On to `CCOC(=O)CNC(=O)c1cccnc1Oc1ccc(Cl)cc1`, for which the Percent Effect in assay [1] is -1.89%; in assay [2], 6.74%.

As for `Cc1ncsc1CN1CC[C@H]2C(=O)N(c3ccccc3)CCO[C@H]2C1`, the Percent Effect was -1.84% in assay [1] and 3.87% in assay [2].

With `CC(C)(C)c1n[nH]c(C2CN(C(=O)c3cc(Cl)c[nH]3)CCO2)n1` (stereo not given), the Percent Effect was -4.97% in assay [1] and 0.626% in assay [2].

`CCCc1noc(CN2CCCC2c2c(C)nn(C)c2OC)n1` (stereo not given): the Percent Effect is -5.33% in assay [1] and 4.3% in assay [2].

`Cc1cc(CN2CCOCS2(=O)=O)ccc1F`: the Percent Effect in assay [1] was 1.64%; in assay [2] it was 3.93%.

For `Cn1c(CN2CCCC2c2noc(C3CC3)n2)cc(=O)n(C)c1=O` (stereo not given), the Percent Effect was -4.22% in assay [1] and -7.03% in assay [2].

With `Cc1cc(CN2CCN(c3ccc4nncn4n3)C(C)C2)no1` (stereo not given), the results for the Percent Effect in assay [1] and in assay [2] were -3.98% and -29.9%, respectively.

As for `Cc1nn(C)c(N(C)C)c1CNCc1cccc(OCCN(C)C)c1`, the Percent Effect was -1.92% in assay [1] and 27.4% in assay [2].

As to `CC(C)OCCCNC(=O)CS(=O)(=O)Cc1ccc(Cl)c(Cl)c1`, the Percent Effect is 5.22% in assay [1] and 30.4% in assay [2].

Turning to `Cn1ccc(C(=O)NC2CCC23CCN(C(=O)c2ccncc2)CC3)c1` (stereo not given), the values for the Percent Effect in assay [1] and in assay [2] were 0.319% and -10.5%, respectively.

For `CCNC(=O)N1CCN(Cc2nc3ccccc3[nH]2)[C@@H]2CS(=O)(=O)C[C@@H]21`, the Percent Effect in assay [1] is 2.89%; in assay [2], -6.12%.

For `CCOc1ccccc1C(CC(=O)Nc1ccccc1F)NC(C)=O` (stereo not given), the Percent Effect is -4.12% in assay [1] and 31.5% in assay [2].

As for `COCC(=O)NCc1cccc(Br)c1`, the Percent Effect in assay [1] was -1.9%; in assay [2] it was 20.1%.

Turning to `Cn1ccc(C(=O)NC2CCC23CCN(C(=O)N2CCCC2)CC3)c1` (stereo not given), the Percent Effect in assay [1] was -3.32%; in assay [2], -4.99%.

For `O=C(CCC1CCCO1)NS(=O)(=O)c1ccc(Cl)cc1` (stereo not given), the Percent Effect in assay [1] is -1.43%; in assay [2] it was 21.6%.

Take `CNS(=O)(=O)c1cc(C(=O)NC2CCOc3ccccc32)cc(C)c1C` (stereo not given): the values for the Percent Effect in assay [1] and in assay [2] were -2.19% and 3.19%, respectively.

As to `CN1CCN(Cc2cscn2)CC(C(=O)N(C)C)C1` (stereo not given), the Percent Effect in assay [1] is -6.57%; in assay [2] it was -14.6%.

Turning to `CS(=O)(=O)CCNC(=O)C1(c2cccc(Cl)c2)CCCCC1`, the Percent Effect is 1.2% in assay [1] and -20.3% in assay [2].

As to `Cc1cc(C(=O)O)cc(S(=O)(=O)Nc2ccc3c(c2)OCO3)c1C`, the Percent Effect was 11.6% in assay [1] and -48% in assay [2].

On to `Cc1ccccc1S(=O)(=O)N1CCCCC1c1ccn[nH]1` (stereo not given), for which the Percent Effect in assay [1] was determined as 0.632%; in assay [2] it was 35.1%.

Consider `Cc1ccc(C(=O)N2CCN(Cc3nc(C(C)C)no3)CC2)c(=O)[nH]1`, for which the Percent Effect in assay [1] is 2.27%; in assay [2], 26.1%.

On to `O=C(c1cnc(C2CC2)s1)N1CCCCC1Cn1cccn1` (stereo not given), for which the values for the Percent Effect in assay [1] and in assay [2] were -8.43% and -18.5%, respectively.

Regarding `Cc1ccc(Cl)cc1N1CCC(CNC(=O)CCn2ccnc2)C1` (stereo not given), the figures for the Percent Effect in assay [1] and in assay [2] were -2.41% and -19.4%, respectively.

Regarding `O=C(Nc1ccccc1)c1nn(C2CCS(=O)(=O)C2)c2c1CCCC2` (stereo not given), the Percent Effect in assay [1] worked out at 0.629%; in assay [2] it was 4.6%.
